Screening results (PubChem BioAssay)
Most compounds without a hit are left out; they make up all but 2.1% or so of the library.
Myeloid diff MLP: compounds promoting myeloid differentiation | actives 1% (n = 360,000) | ER-HoxA9 myeloid progenitors, lysozyme-GFP differentiation, flow cytometry | calls only at 10 µM;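 active = normalized GFP-positive differentiation at or above the plate's own cutoff, the solvent-only control mean plus 3 SD; inconclusive = no clear call, values can overlap the other calls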;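 also: cells exposed to compound for four days before flow analysis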
TPT1 inh: inhibitors of Candida albicans tRNA 2'-phosphotransferase TPT1; recombinant caTPT1, FP RNA substrate dephosphorylation; inhibition, % at 5 µM; actives 0.81% (n = 300,000);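 active = inhibition above the mean of all tested compounds plus 3 SD, set per screening campaign, cut at about 24% in these data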;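 also: plate controls were DMSO alone for no effect and ferristatin control at 100 nM for full effect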
HNF4A DNA FP: change in binding of human HNF4 alpha to DNA; activity change, % at 10 µM; HNF4a-FITC DNA binding, fluorescence polarization, 1 h; P41235; actives 0.3% (n = 360,000); in the data active = activity change above about 30%, passing the limit was not always enough
Target sequence (P41235 whole entry, looked up): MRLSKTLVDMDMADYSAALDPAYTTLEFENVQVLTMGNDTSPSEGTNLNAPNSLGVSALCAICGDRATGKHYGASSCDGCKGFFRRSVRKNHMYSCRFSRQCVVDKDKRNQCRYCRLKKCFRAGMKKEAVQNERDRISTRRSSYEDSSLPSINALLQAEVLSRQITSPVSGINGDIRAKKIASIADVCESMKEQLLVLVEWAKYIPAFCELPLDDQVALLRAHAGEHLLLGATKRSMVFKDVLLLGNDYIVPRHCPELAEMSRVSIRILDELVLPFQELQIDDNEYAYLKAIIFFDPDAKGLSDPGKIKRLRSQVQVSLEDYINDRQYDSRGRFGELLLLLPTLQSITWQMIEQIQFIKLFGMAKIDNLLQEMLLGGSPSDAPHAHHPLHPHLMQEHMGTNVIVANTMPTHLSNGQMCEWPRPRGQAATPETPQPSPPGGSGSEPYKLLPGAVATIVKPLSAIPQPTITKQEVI
Rpn11 inh: blocks the human proteasome subunit Rpn11; O00487; human 26S proteasome, Ub4-pepOG fluorescence polarization; 20S core pre-blocked with epoxomicin; inhibition, % at 20 µM; actives 0.59% (n = 360,000); AID 588493;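 active = inhibition at 20 µM, scaled to each plate's controls, above about 33%, limit read from the data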
Numbers without * were called inactive; i = inactive; ? = inconclusive; nt = no result shown; + = active, no number.

SMILES | Myeloid diff MLP | TPT1 inh | HNF4A DNA FP | Rpn11 inh
CCCc1nc2ccc(NC(C)=O)cc2c(=O)n1Cc1ccc(Cl)cc1 | i | 1.7 | -2.2 | -6.5
O=C(Oc1c(Cl)cc(Cl)c2cccnc12)c1cccc([N+](=O)[O-])c1 | i | -1.8 | 1.2 | 48.8*
N=C1C(c2ccccc2)=C(O)CN1NC(=O)c1ccccc1 | + | -1.9 | 0.1 | -12.1
CC(=O)Nc1ccc(OCC(O)Cn2nc(C)c(Br)c2C)cc1 (configuration not stated) | i | -4.2 | -0.2 | 0.5
O=C(Nc1ccccc1)c1oc2ccccc2c1NC(=O)C1CC1 | i | 1.0 | 61.2* | 0.5
NC(=O)c1sc2nc(-c3ccccc3)c3c(c2c1N)CCCC3 | + | 0.0 | 6.2 | 10.8
COc1ccc(C(=O)N2CCCC(CNC(=O)c3ccccc3Cl)C2)o1 (configuration not stated) | i | -5.4 | -0.5 | -4.6
CC(C)CC(NC(=O)c1ccccc1)C(=O)OCC(=O)Nc1ccc(S(N)(=O)=O)cc1 (configuration not stated) | i | -0.7 | 2.0 | 2.9
COc1cc(OC)cc(C(=O)N2CCC(n3c(C)nc4cc(F)ccc43)CC2)c1 | + | -2.4 | 2.1 | -0.8
CN(C)S(=O)(=O)c1ccc(C(=O)Nc2ccccc2OC(F)(F)C(F)F)cc1 | + | -3.3 | 3.6 | -3.1
CC(C)(C)c1ccc(N2C(=O)CSC2c2cccnc2)cc1 (configuration not stated) | i | 0.6 | -1.5 | -1.4
CN1CCc2c(sc3nc(SCC(=O)N4CCCCC4)n(-c4ccccc4)c(=O)c23)C1 | i | 6.4 | 4.5 | 4.2
Cc1cc(OCC(=O)NCc2ccccn2)c2c(C)c(Cc3ccccc3)c(=O)oc2c1 | i | 0.1 | 0.4 | -3.6
CCC(C)Sc1ccc(-c2nc3cnccn3c2NC2CCCCC2)cc1 (configuration not stated) | i | -0.4 | 8.8 | 7.7
CCN1CCN(c2cc(C)c3cc(NC(=S)N4CCCC(C)C4)ccc3n2)CC1 (configuration not stated) | + | 0.8 | -1.5 | 7.3
Cc1ccc(CNC(=O)CCC2CCCN(Cc3cc4ccccc4o3)C2)o1 (configuration not stated) | i | -2.4 | 0.7 | -3.8
Cn1nc(-c2ccc(Cl)cc2)c2cc(C(=O)N3CCN(c4ccccn4)CC3)sc21 | + | -5.6 | 3.7 | 4.3
COc1ccc(/C=N/Nc2cc(C)nc3ccccc23)cc1 | i | 2.6 | 1.4 | -9.8
COc1ccc(/C=C/C(=O)c2cc(Cl)ccc2O)c(OC)c1 | i | 2.3 | -1.5 | 0.5
O=c1c2ccc([N+](=O)[O-])cc2ncn1CCOc1ccccc1 | + | 10.4 | 3.7 | 9.6
Cc1ccc2ccccc2c1C(O)c1ncc(-c2ccccc2F)[nH]1 (configuration not stated) | i | nt | -4.2 | 1.1
COc1ccc(-c2nn(-c3ccccc3)cc2N)cc1 | + | 1.6 | 10.5 | 13.6
COc1ccc(C)cc1N(C(=O)c1ccco1)C(C(=O)NC1CCCC1)c1ccc(N2CCOCC2)cc1 (configuration not stated) | + | -1.6 | 2.4 | -7.0
CCOC(=O)c1[nH]c(C)c(C(=O)Nc2cccc(Cl)c2C)c1C | + | 0.1 | 0.8 | 5.1
COc1cc(C)ccc1S(=O)(=O)NC(=O)C1(C)CCN1C(=O)Cc1ccc(Cl)cc1Cl (configuration not stated) | + | nt | 0.1 | -6.2
SMILES | Myeloid diff MLP | TPT1 inh | HNF4A DNA FP | Rpn11 inh
O=C1c2ccccc2C(c2nnnn2-c2ccc3c(c2)OCCO3)N1Cc1cccc(F)c1 (configuration not stated) | i | nt | 0.4 | nt
Nc1nc2c(ncn2COC(CO)CO)c(=O)[nH]1 | + | -0.3 | 0.0 | -1.3
CN(CC(=O)Nc1ccccc1Br)C(=O)CNC(=O)c1ccc(Oc2ccccc2)cc1 | + | -1.1 | 4.0 | 3.1
CCc1ccc(-c2cc(C)no2)cc1S(=O)(=O)N1CCN(c2ccc(OC)cc2)CC1 | i | 1.4 | -0.7 | -2.1
c1ccc(-c2c[n+]3c(n2-c2ccccc2)CCC3)cc1 | + | -2.7 | -3.6 | -1.7
CN(CC(=O)Nc1cccc(Cl)c1)S(=O)(=O)/C=C/c1ccccc1 | i | nt | 2.8 | -1.3
C[C@H](O)[C@@H]1C(=O)N2CCc3ccc(N4CCN(C)CC4)cc3[C@@H]2C[C@@H]1N(C)C(=O)c1ccco1 | i | nt | -2.8 | 3.1
O=C(Nc1cccc(-c2cnc3ccccc3n2)c1)c1cccc(NC(=O)c2ccco2)c1 | i | 1.6 | 6.4 | 73.7*
CN(C)S(=O)(=O)c1cc(NC(=O)CSc2ncc(C(F)(F)F)cc2Cl)ccc1Cl | + | -1.5 | -1.4 | 7.3
N#Cc1sc2nc(C3CC3)cc(-c3ccccc3)c2c1N | i | 4.1 | -0.1 | -4.8
O=[N+]([O-])c1ccc(/C=C/C2=NN(c3ccccc3)C(c3ccco3)C2)o1 (configuration not stated) | + | nt | 25.8 | nt
CCCN1CCN(C(=S)Nc2ccccc2C(F)(F)F)CC1 | i | 1.4 | 2.0 | -1.2
Nc1ccc(-c2cnc3ccccc3n2)cc1 | i | -0.9 | 0.3 | 4.0
COc1cccc(C(C(=O)NCC2CCCO2)N(C(=O)Cn2nnc3ccccc32)c2ccccc2C(C)=O)c1OC (configuration not stated) | nt | -0.1 | 5.4 | 10.6
Cc1c(C(=O)N2CC(C)OC(C)C2)[nH]c2ccc(Br)cc12 (configuration not stated) | i | nt | 0.6 | -8.0
CCCCCCN1C=C/C(=C\C=C(C#N)C#N)c2ccccc21 | + | 4.7 | 23.3 | 36.8
Cc1oc(-c2ccc(Cl)cc2)nc1CN1CCCC(C(=O)N2CCN(C(=O)c3ccco3)CC2)C1 (configuration not stated) | + | -3.5 | 1.6 | -0.4
COC(=O)c1cccc(S(=O)(=O)N2CCN(c3nc4ccccc4s3)CC2)c1 | i | -3.6 | -3.5 | 2.7
O=C(N/N=C/c1ccc2c(c1)OCO2)c1ccc(COc2cccc3cccnc23)cc1 | + | -1.6 | 5.2 | 1.8
Cc1nn(C)c(C)c1N1C(=O)c2cccc3c(Br)ccc(c23)C1=O | + | -2.0 | -1.8 | -13.8
CCN=C1NN=C(c2ccc(C)cc2)CS1 | i | 19.6 | 14.4 | 40.9*
CC1Cc2nc(SCC(=O)c3ccccc3)n(Cc3ccccc3)c(=O)c2S1 (configuration not stated) | + | 2.1 | -1.0 | -6.1
Cc1cc(C)c(C(=O)N2CCCC(CNS(=O)(=O)c3cccs3)C2)o1 (configuration not stated) | i | 0.0 | 0.0 | -2.9
Cc1cc(Br)cn2c(Cc3ccccc3)c(-c3cccc(Br)c3)nc12 | i | nt | 6.5 | 29.6
Cc1cccc(N(CC(=O)NCc2ccco2)C(=O)CCC(=O)Nc2nccs2)c1C | ? | -0.6 | -0.1 | 6.7
SMILES | Myeloid diff MLP | TPT1 inh | HNF4A DNA FP | Rpn11 inh
O=C(c1cc(COc2cccc(C(F)(F)F)c2)on1)N1CCC(c2ccncc2)CC1 | ? | 3.2 | 0.6 | 8.9
COc1ccc(C(C)=O)cc1Cn1c(C)c(C(=O)NCc2ccc(C(C)C)cc2)sc1=O | + | nt | -5.6 | 5.2
Cc1ccccc1S(=O)c1ccccc1C(=O)O (configuration not stated) | i | -0.8 | -1.3 | -3.2
CN(C)c1cc[n+](CC(=O)c2cccs2)cc1 | + | -3.4 | 3.2 | 4.2
CCOc1ccc(-c2c(C#N)c(N)nc3sc(C(=O)c4ccccc4)c(N)c23)cc1 | i | 2.4 | 39.9* | 6.4
CCN(CCNC(=O)C1CCN(Cc2nc(-c3ccc(Cl)cc3)oc2C)CC1)c1ccccc1 | i | -0.3 | 63.3* | -1.5
